Assay outcomes: PubChem, National Center for Advancing Translational Sciences (NCATS)
NS1 function inh – qHTS Assay for Inhibitors of Influenza NS1 Protein Function; Potency, µM (top dose mostly 46.1 µM), without a hit: top-dose activity, positive = more growth; 0.4% of 270,000 active; calls by dose curve; further: actives are rising curves; nearly all actives have a fitted effect of over 50% in size
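S. cerevisiae expressing influenza A NS1, grown in glucose, washed, then diluted 1:100 into pH 6.0 -URA galactose medium with 23 nl compound. Growth recovery read as OD600; NS1-free strain serves as control.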
Pf growth 48h – Primary qHTS for delayed death inhibitors of the malarial parasite plastid, 48 hour incubation; Potency, µM (top dose mostly 28.7 µM), for inactives: top-dose activity change, negative = inhibition, usual class: inhibitors; 5.9% of 310,000 active; P. falciparum luciferase growth in erythrocytes, 48 h; further: on the % scale 0 is the no-effect control and ±100 the full control effect
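Luciferase-expressing P. falciparum in infected erythrocytes (2% hematocrit, 0.1% parasitemia final) in RPMI 1640/0.5% Albumax were exposed to compound for 48 hours at 37 C, 5% CO2; growth read as luminescence.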
Pf growth 96h – Primary qHTS for delayed death inhibitors of the malarial parasite plastid, 96 hour incubation | P. falciparum luciferase reporter growth, 96 h | Potency, µM (titrated, usually from 28.7 µM), for the others: at the top dose activity change, negative = inhibition, usual class: inhibitors | 6.9% of 320,000 active; further: on the % scale 0 is the no-effect control and ±100 the full control effect
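Erythrocytes infected with luciferase-expressing P. falciparum were dispensed at 2% hematocrit and 0.05% parasitemia (final), then incubated with compounds 96 hours at 37 C in 5% CO2. Luminescence after detection reagent addition reported growth.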
SARS PLP yeast – qHTS of Yeast-based Assay for SARS-CoV PLP | S. cerevisiae expressing SARS-CoV PLpro, growth rescue | Potency, µM (series often up to 32.9 µM), for the others: at the highest dose activity, positive = growth rescue, actives largely listed as activators | 0.19% of 330,000 active | AID 485353, 2010; calls by dose curve; further: 0% is about no effect; nearly all actives have a fitted effect of over 55% in size
* hit, by the source's call; ? = inconclusive; · = no result given; [ ] = dose if it differs, or a comment. Only some compounds are listed: those with a hit (about 10% of all), similar ones and a draw of the others. Unless noted, the call rests on the fitted dose curve; in most records, active means well fitted inhibition curve with a large enough effect; inconclusive means small, poorly fitted or top-dose-only effect, or another doubt; inactive means no such curve, though single readings can be large or run the other way. Potency means the concentration at half of the fitted maximal effect.

SMILES	NS1 function inh	Pf growth 48h	Pf growth 96h	SARS PLP yeast
O=C(CN1CCOCC1)NCc1ccccc1	-5.0%	9.4%	?	6.0%
Cc1ccc(/C=N/n2c(C)cc(C)c(C#N)c2=O)cc1	0.4%	14.7µM*	14.7µM*	9.4%
CCCOC(=O)c1cc(NC(=O)/C=C/c2ccccc2)ccc1O	-6.3%	?	10.4µM*	-0.6%
Nc1c(C(=O)NCCc2ccc(Cl)cc2)sc2ccc(S(=O)(=O)N3CCCCC3)cc12	?	10.4µM*	?	-12.4%
O=C(COC(=O)c1ccc(O)cc1O)Nc1nnc(-c2ccccc2)o1	·	2.7%	7.6%	-4.2%
O=C1c2ccccc2C(=O)c2c1oc(C(F)(F)F)c2C(=O)c1ccccc1	?	?	0.131µM*	-24.7%
OCCN1CCN(CCC=C2c3ccccc3Sc3ccc(Cl)cc32)CC1	·	?	4.55µM*	·
CCN(CC(=O)Nc1ccccc1C(F)(F)F)C(=O)c1ccc2[nH]c3c(c2c1)CC(C)CC3 (stereo not drawn)	·	14.7µM*	?	6.4%
COc1ccc(CCNC(=O)C(NS(=O)(=O)c2ccc3c(c2)CCN3C(C)=O)C(C)C)cc1OC (stereo not drawn)	·	-13.4%	9.1%	-1.1%
O=C(Cc1cccs1)NC1C(=O)N2C(C(=O)[O-])=C(C[n+]3ccccc3)CSC12 (stereo not drawn)	·	-9.1%	1.7%	·
O=C(NCc1ccco1)c1ccc(N2CCCCC2)c([N+](=O)[O-])c1	-10.6%	8.28µM*	6.57µM*	-35.7%
COc1cc(CCC(=O)OCc2ccccc2C#N)cc(OC)c1OC	-3.0%	31.6%	31.2%	0.0%
O=C(NNc1c2ccccc2nc2ccccc12)c1ccc(O)cc1	-10.9%	?	-101.5%	2.2%
Cc1cccc(NC2=C(NC(=O)c3ccccc3)C(=O)c3ccccc3C2=O)c1	-35.2%	0.465µM*	?	-40.5%
C=C(C)C1Cc2c(C)nn(-c3nc(C)cc(C)n3)c2C1 (stereo not drawn)	-102.1%	?	13.1µM*	-5.2%
COCCOC(=O)C1=C(C)NC(SCC(=O)NC(C)(C)C)=C(C#N)C1c1ccco1 (stereo not drawn)	1.4%	?	·	?
COc1ccc(C2c3ccc(O)cc3Oc3ncn4nc(-c5ccco5)nc4c32)cc1OC (stereo not drawn)	2.3%	?	-1.7%	1.1%
Cc1cccc(C(=O)NNC(=S)NC(=O)c2cccs2)c1	-118.8%	-4.2%	11.7µM*	-7.1%
N#Cc1ccc(C(=O)NCC(c2ccco2)N2CCCCC2)cc1 (stereo not drawn)	1.0%	·	10.4µM*	3.2%
C#CCOCCOCCOCCNc1nc(N2CCN(C(=O)[C@H]([C@@H](C)CC)n3cc([C@@H](N)CO)nn3)CC2)nc(N2CCN(C(=O)[C@H](Cc3cc4ccccc4[nH]3)n3cc([C@@H](N)Cc4ccc(O)cc4)nn3)CC2)n1	-62.6%	-99.9%	2.94µM*	-5.2%
COc1ccc([C@@H]2[C@@H]3C(=O)N(C(C)(C)C)C(=O)[C@@H]3[C@]3(CC(C)C)C(=O)N(c4cccc(Br)c4)C(=O)N23)cc1	13.3%	?	3.7µM*	0.3%
COc1ccccc1N1C(N)=NC(N)=NC1(C)C	-1.1%	?	10.2%	0.1%
CCC(=O)N1CC2(CC(c3cccc(NC(=O)CC(c4ccccc4)c4ccccc4)c3)=NO2)C[C@H]1C(N)=O (stereo partly drawn)	-5.3%	35.6%	0.0%	-2.1%
Cc1ccc(C(=O)OCC(=O)N2CCCCCC2)c(O)c1	·	374.9%	249.6%	7.6%
N#Cc1ccc(C23CC4(C2)[C@H](CN(Cc2ccc(C(F)(F)F)cc2)[C@@H]4c2ccccc2)C3c2ccc(C(F)(F)F)cc2)cc1 (stereo partly drawn)	7.3%	-19.6%	-18.0%	-1.8%
SMILES	NS1 function inh	Pf growth 48h	Pf growth 96h	SARS PLP yeast
NNc1cc(C(=O)O)ccc1Cl	-0.7%	9.2%	2.6%	-0.5%
CCCCCCCCCCOC(=O)C[N+](C)(C)C/C=C(/C)Cl	-1.6%	?	2.33µM*	-47.5%
CCOC(=O)C1(C)C=C(Nc2ccc(OC)cc2)C(=O)N1c1ccc(OC)cc1 (stereo not drawn)	4.1%	-9.4%	19.0%	4.0%
Cc1cc2[nH]c(=O)c(=O)[nH]c2cc1S(=O)(=O)NCc1ccc(Cl)cc1	-3.1%	-4.8%	13.1µM*	3.2%
O=C(NC1CCCCC1)c1ccc2[nH]c(=O)c(=O)[nH]c2c1	-9.4%	25.9%	26.5%	-7.0%
CCNC(C(=O)c1c[nH]c2c(CC)cccc12)c1ccccc1 (stereo not drawn)	-6.0%	?	?	0.1%
COc1ccc(Nc2ncnc3ccccc23)c(OC)c1	-3.9%	63.8%	-14.9%	2.0%
CCN1C(=O)C2(Nc3ccccc3-c3nc4ccccc4n32)c2cc(OC)ccc21 (stereo not drawn)	5.6%	9.28µM*	4.7%	9.4%
CCCn1c2ccccc2c2cnn(CC(=O)N3CCN(C4CCCCC4)CC3)c(=O)c21	-12.2%	24.3%	17.3%	-3.3%
COC(=O)c1cc(NC(=O)COC(=O)CN2C(=O)C3CC=CCC3C2=O)cc(C(=O)OC)c1 (stereo not drawn)	·	13.9%	36.0%	5.5%
C[C@H](CO)N1C[C@H](C)[C@@H](CN(C)C(=O)Nc2ccc3c(c2)OCO3)Oc2c(NC(=O)Nc3ccc4c(c3)OCO4)cccc2C1=O	·	·	·	0.7%
COc1ccc(NC(=O)COc2ccccc2Cl)cc1S(=O)(=O)N1CCCCC1	·	11.7µM*	10.4µM*	2.1%
COc1ccc(C(=O)N/N=C/c2ccc(OC(=O)c3cccs3)cc2)cc1	-10.3%	-3.7%	468.8%	17.1%
Cc1ccc(-c2nc3ccc([N+](=O)[O-])cc3[nH]2)cc1	·	128.6%	2.9%	-6.0%
Cc1ccc(NC(=O)COC(=O)c2ccc(-n3nc(C)cc3C)cc2)c(F)c1	·	·	·	0.5%
Cc1cc([N+](=O)[O-])cc(C)c1OCC(=O)N/N=C/c1ccc(OC(=O)c2ccccc2)cc1	-16.4%	?	2.08µM*	0.3%
CC(C)Cn1c(-c2ccccc2F)n[nH]c1=S	-2.2%	4.0%	·	3.3%
COc1ccc(NC(=O)Cc2ccccc2)cc1	-0.3%	105.3%	?	-8.3%
C[n+]1cccc(/C=N/NC(=O)CC23CC4CC(CC(C4)C2)C3)c1	-30.5%	?	0.586µM*	-2.3%
CC(=O)Nc1ccc(C2=NN(c3ccccc3)C(c3ccccc3)C2)cc1 (stereo not drawn)	3.4%	9.28µM*	11.7µM*	-5.2%
CCn1cnc2c1c(=O)n(CC(=O)NN)c(=O)n2Cc1ccccc1	9.9%	·	?	0.7%
O=C(NCc1ccco1)c1ccccc1NS(=O)(=O)c1ccc2c(c1)OCCO2	-40.7%	16.5µM*	·	·
CCOC(=O)c1sc(=S)n(-c2ccc(Cl)cc2)c1C	-9.4%	5.22µM*	?	4.9%
COCCN(CC(=O)Nc1cccc(S(=O)(=O)N2CCCC2)c1)Cc1nc2ccccc2c(=O)[nH]1	·	10.4µM*	?	0.5%
C=CC[N+]1(CC#CCOC(c2ccccc2)c2ccccc2)CCOCC1	-0.7%	?	2.62µM*	-1.6%
